# Source: PubChem
# The list is not random: actives were taken first. Their share in the collection is about 6.6%.
# KB-3-1 tox: KB-3-1 parental cell cytotoxicity; KB-3-1 viability, CellTiter-Glo ATP luminescence, 72 h; Potency, µM (series often up to 46.1 µM), most hits filed as cytotoxic; hit rate 1.4% among 400,000; AID 1347075; further: on the % scale 0 is the no-effect control and ±100 the full control effect; nearly all actives have a fitted effect of over 60% in size
#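 Screening of KB-3-1 cells (DMEM, 10% FBS, phenol-red free) ran from lowest to highest compound concentration; after 72 h at 37 °C viability was read luminescently and curves fitted.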
# KB-V1 MDR tox: KB-V1 MDR subline cytotoxicity; KB-V1 MDR cells viability, CellTiter-Glo, 72 h; Potency, µM (series often up to 46.1 µM), hits mostly cytotoxic; hit rate 3.4% among 400,000; AID 1347076; further: on the % scale 0 is the no-effect control and ±100 the full control effect; nearly all actives have a fitted effect of over 60% in size
#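 Luminescent ATP read-out (CellTiter-Glo, 10 min) measures survival of drug-selected KB-V1 MDR cells after 72 h, 37 degrees C compound exposure. Medium: phenol-red-free DMEM, 10% FBS. Values from fitted concentration-response curves.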
# TSG101-PTAP inh: blocks PTAP/TSG101 interaction to inhibit HIV-1 budding. 340,000 tested, under 10 active. Potency, µM (highest dose often 115 µM), for the others: top-dose activity change, negative = inhibition, hits mostly inhibitors. Q99816. Fluorescence polarization, FITC-PTAP peptide / Tsg101 binding; active means well fitted inhibition curve with a large enough effect in the main read-out, with a control signal flat, not every such curve was filed as active; inconclusive means small, poorly fitted or top-dose-only effect, or effect the other way, or a change in a side signal; inactive means no such curve, though single readings can be large or run the other way; further: % of control where 0% means no effect
# Target sequence (Q99816 whole entry, looked up): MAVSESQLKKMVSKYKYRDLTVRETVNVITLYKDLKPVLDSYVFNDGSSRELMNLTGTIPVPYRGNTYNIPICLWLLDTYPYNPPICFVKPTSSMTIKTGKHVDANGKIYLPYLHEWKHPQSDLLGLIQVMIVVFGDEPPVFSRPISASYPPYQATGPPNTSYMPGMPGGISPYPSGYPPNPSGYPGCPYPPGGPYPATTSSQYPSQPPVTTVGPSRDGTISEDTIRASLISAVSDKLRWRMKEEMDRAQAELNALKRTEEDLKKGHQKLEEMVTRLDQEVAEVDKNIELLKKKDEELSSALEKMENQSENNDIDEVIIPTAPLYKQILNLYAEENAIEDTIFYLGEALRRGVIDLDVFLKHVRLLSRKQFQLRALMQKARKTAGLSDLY
#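 Fluorescence anisotropy tracks displacement of a FITC-tagged PTAP peptide (50 nM) from the Tsg101 binding domain (10 uM), following a 20 min room-temperature incubation at pH 7.5.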
# MCF10A rerep: inducers of DNA re-replication in MCF 10A breast cells; MCF 10A DNA re-replication, Hoechst nuclear intensity, 48 h; Potency, µM (titrated, usually from 46.1 µM), for inactives: top-dose activity, positive = re-replication, usual class: activators; hit rate 2.9% among 350,000; AID 624296; further: % of control where 0% means no effect; nearly all actives have a fitted effect of over 50% in size
# RGS4 inhibitor: human RGS4 inhibition | Transcreener GDP fluorescence polarization, RGS4-accelerated GTP hydrolysis | Potency, µM (doses to about 114 µM), for the others: at the highest dose activity change, negative = inhibition, actives largely listed as inhibitors | hit rate 0.039% among 390,000; further: on the % scale 0 is the no-effect control and ±100 the full control effect; nearly all actives have a fitted effect of over 75% in size
# Target sequence (P49798 whole entry, looked up): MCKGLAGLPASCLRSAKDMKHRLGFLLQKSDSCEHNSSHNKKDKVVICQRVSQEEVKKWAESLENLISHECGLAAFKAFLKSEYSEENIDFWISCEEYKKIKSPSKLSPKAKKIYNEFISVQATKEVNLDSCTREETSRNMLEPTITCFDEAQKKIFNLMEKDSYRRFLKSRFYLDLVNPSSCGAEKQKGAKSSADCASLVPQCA
#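 MLSMR compounds (23 nl, pin-transferred) preincubated 10 min at room temperature with a 500nM (2x) first reagent, then RGS4 at 900nM (2x) plus Transcreener GDP mix added; fluorescence polarization (620/688 nm) read before and after 90 min at 30 °C.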
# SW480 rereplic: induces DNA re-replication in SW480 colon adenocarcinoma cells; SW480 DNA re-replication, Hoechst DNA content imaging, 48 h; Potency, µM (doses to about 46.1 µM), for inactives: at the highest dose re-replication activation, hits mostly activators; hit rate 1.8% among 340,000; further: % of control where 0% means no effect; nearly all actives have a fitted effect of over 55% in size
#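 DNA re-replication was detected as more nuclei of elevated Hoechst intensity after 48 hr exposure to compound (23 nL pinned per well of 250 cells).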
# Numbers without * were called inactive; i = inactive; ? = inconclusive; . = no result given; [ ] = another dose, or the depositor's remark. Unless noted, the call rests on the fitted dose curve; in most records, active means well fitted curve in the direction sought with a large enough effect; inconclusive means small, poorly fitted or top-dose-only effect, or another doubt; inactive means no such curve, though single readings can be large; an effect the other way counts as inactive or inconclusive. Potency means the concentration at half of the fitted maximal effect.
SMILES,KB-3-1 tox,KB-V1 MDR tox,TSG101-PTAP inh,MCF10A rerep,RGS4 inhibitor,SW480 rereplic
COc1cc2c3nnc(-c4ccc(F)cc4)c-3cn(Cc3ccc(F)cc3)c2cc1OC,?,i,?,18.4µM*,-20.4%,?
Cc1nc2c(nc1C)C(=O)c1ccccc1C2=O,16.4µM*,9.2µM*,-0.9%,5.8µM*,30.5%,13µM*
CC(C)c1ccc(NC(=O)CN2C=NS(=O)(=O)c3ccccc32)cc1,i,i,.,.,2.2%,.
COc1cccc(NC(=O)c2cc(-c3cccnc3)nc3c(Cl)cccc23)c1,i,2.91µM*,-4.5%,?,-7.4%,16.2%
O=C(CN1CCN(Cc2ccc(Cl)cc2)CC1)N/N=C/C=C/c1ccccc1[N+](=O)[O-],20.6µM*,i,-1.4%,?,-24.4%,18.1%
CCCCC(=O)N1CCCC(c2nc(-c3cccc(OC)c3)no2)C1 (configuration not stated),i,i,-5.5%,-2.5%,-11.7%,-3.2%
CCCn1c(=O)c(C(=O)NNC(=O)Cc2ccccc2)c(O)c2ccccc21,i,?,-6.5%,2.6%,-9.5%,-11.2%
Cc1ccc(-n2nc3c(N4CCC(C(=O)N5CCCCC5)CC4)nnc(C)c3c2C)cc1,i,i,.,.,26.0%,.
CCn1c(=O)c2cc(C(=O)NC3CCC(C)CC3)sc2c2ccccc21 (configuration not stated),i,i,.,.,-15.8%,.
COc1ccc(-c2[nH]c(-c3cccc(OC)c3)nc2SCC(=O)Nc2ccc3c(c2)OCO3)cc1,?,?,.,.,-10.3%,.
O=C(Nc1ccc(N2CCN(C(=O)c3ccco3)CC2)c(Cl)c1)c1cccs1,?,23.1µM*,-3.1%,?,20.1%,3.3%
O=C(Nc1cccc(C(F)(F)F)c1)c1noc2c1CCc1ccccc1-2,i,i,.,.,-18.6%,.
CCOP(=O)(OCC)C(Nc1ccccc1)c1ccc2c(c1)OCO2 (configuration not stated),i,?,-6.4%,-0.1%,1.3%,-24.8%
CCCCOc1ccc(S(=O)(=O)Nc2ccc(NC(C)=O)cc2)cc1,?,20.6µM*,-8.6%,18.7%,-20.0%,-3.4%
Cc1nn(C)c(Oc2cccc(Cl)c2)c1C(=O)Nc1ccc(F)cc1F,i,18.4µM*,-1.4%,-4.8%,-4.3%,-5.9%
CCOC(=O)C1=C(CSCc2ccccc2)NC(=O)NC1c1cc(C)ccc1C (configuration not stated),i,9.2µM*,.,?,16.3%,?
CCCCCCCCCCCCCCCC(=O)OCC(COC(=O)CCCCCCCCCCCCCCC)OC(=O)CCCCCCCCCCCCCCC,.,.,.,5.0%,.,2.4%
CCc1nnc(NC(=O)CSc2nccn2-c2cc(C)cc(C)c2)s1,18.4µM*,i,-12.5%,?,0.9%,?
O=C(Cc1ccccc1)NCc1ccc(-n2cccc2)cc1,?,i,0.2%,10.3µM*,20.3%[11.4 µM],6.51µM*
COc1ccc(CCNCC(O)Cn2c3ccccc3c3ccccc32)cc1OC (configuration not stated),?,?,-3.4%,9.2µM*,-16.2%,-2.0%
O=C(c1ccc2c(c1)OCCO2)N(Cc1cccnc1)c1nc2c(F)cccc2s1,.,.,.,.,-17.9%,.
CCOC(=O)c1cc(C)n(CC2CCC(C(=O)Nc3ccc(C(C)=O)cc3)CC2)c1C (configuration not stated),.,.,.,.,9.8%,.
O=C(NNc1nc(-c2ccc(Cl)cc2)cs1)c1ccco1,?,20.6µM*,-1.4%,?,-24.0%,?
Cc1ccc(-c2cc(C(=O)Nc3cc([N+](=O)[O-])ccc3C)no2)cc1F,i,i,.,.,-7.0%,.
COc1ccc(C(=O)c2sc(Nc3ccccc3)nc2N)cc1OC,?,14.6µM*,-2.1%,?,-11.6%,?
SMILES,KB-3-1 tox,KB-V1 MDR tox,TSG101-PTAP inh,MCF10A rerep,RGS4 inhibitor,SW480 rereplic
COc1ccc(C2CC(c3ccccc3)=NN2C(=O)c2cccs2)cc1 (configuration not stated),i,i,-5.5%,14.1%,11.7%,3.0%
Cc1ccc(S(=O)(=O)N2CCN(c3ccnc4cc(Cl)ccc34)CC2)cc1,?,i,-5.6%,13.1%,3.8%,-18.7%
COc1cccc(Cn2cc(C(=O)c3ccc(Cl)cc3)c(=O)c3ccccc32)c1,i,i,.,.,-7.7%,.
Cc1ccc(C(=O)NC(=C(Cl)Cl)S(=O)(=O)c2ccc(C)cc2)cc1,i,i,0.3%,13µM*,19.8%,?
O=C(CN1CCC(n2nnc3cc(F)ccc32)CC1)NCc1ccco1,i,i,-7.4%,2.8%,19.7%,0.7%
O=C1c2ccccc2C(=O)N1CCc1csc(NNc2nc(CCN3C(=O)c4ccccc4C3=O)cs2)n1,i,i,-9.9%,-0.9%,-20.2%,-10.9%
O=C(Oc1ccc2ccccc2c1)c1ccco1,i,?,-6.4%,5.9%,-19.3%,-5.8%
COc1ccc(CNc2nc(N)nc3nc[nH]c23)cc1,i,i,.,.,30.0%,.
CCOc1ccccc1-n1c(CN2CCN(C(=O)c3ccco3)CC2)nc2ccccc2c1=O,i,?,-5.3%,3.66µM*,-26.2%,24.0%
CCn1c(Cn2nnc(-c3ccccc3)n2)nnc1SCC(=O)Nc1cccc(C(C)=O)c1,i,i,-7.5%,20.6µM*,5.6%,?
CCOc1ccc(NC(=O)CCS(=O)(=O)c2cccc3nonc23)cc1,i,i,.,.,-14.6%,.
O=C1C2C(C(=O)N1/N=C/c1ccc([N+](=O)[O-])o1)C1C=CC2C12CC2 (configuration not stated),i,i,-5.0%,16.4µM*,-52.8%,?
O=C(CCCCn1c(=O)c2ccccc2n(Cc2ccc(F)cc2)c1=O)NCc1ccco1,11.6µM*,5.8µM*,1.5%,18.4µM*,-4.3%,?
Cc1ccc(Cl)cc1N1CCN(C(=O)CSc2ccsc2[N+](=O)[O-])CC1,i,5.17µM*,-2.6%,?,-26.4%,-5.2%
C=Cc1ncc(OC)c2c1[nH]c1ccccc12,5.8µM*,i,-1.4%,?,2.3%,?
O=C(Nc1cc(S(=O)(=O)N2CCOCC2)ccc1N1CCCCC1)c1ccc(Cl)cc1,i,i,-1.1%,6.6%,?,11.2%
